Source: PubChem BioAssay AID687030 (Broad Institute, 2013)
In all, about 1,400 compounds went through this assay and about 10 (0.7%) were called active. The rule behind the calls is not given here. Only a sample is shown. Where a call stands in place of a potency, no number is given. Potency and affinity values are given separately.

assay: BHK-21 cell toxicity, dose response, cytotoxicity control, plate reader, cherry-pick samples (AID 687030); settings: BHK-21 cells; series mostly up to 19.5 µM;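 note: cells were exposed to compound for three days before reading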

Structure (SMILES)	outcome
O=C(Nc1ccc(Cl)cc1)N(CCCN1CCOCC1)Cc1cccs1	inactive
NC[C@H](Cc1ccccc1)NCCCCC1CCCCC1	inactive
CO[C@@H](CN(C)C(=O)c1cc(Cl)cc(Cl)c1)[C@H](C)CN(C(=O)Nc1ccc(F)cc1)[C@@H](C)CO	inactive
COc1cccc(CNC(=O)[C@H]2CCCN2C(=O)C2CCCN2C(=O)c2ccc(OC)c(F)c2)c1 (stereo not given in full)	inactive
CCCNC(=O)[C@H]1[C@H](CO)[C@H]2Cn3c(cccc3=O)[C@H]2N1Cc1ccccc1Cl	inactive
COc1ccc(-c2sc3cc4c(cc3c2C#Cc2cncn2C)OCO4)cc1	inactive
CC(C)(C)c1ccc(C(=O)Nc2ccc3c(c2)C(=O)NC3=O)cc1	inactive
CC(=O)Nc1cccc(OCCCNC(=O)c2ccc(C(C)(C)C)cc2)c1	inactive
CN1C(=O)c2cc(NC(=O)NCc3ccccc3)ccc2OC[C@H]2O[C@H](CC(=O)NCC3CCCCC3)CC[C@H]21	inactive
Cc1ccccc1OCCC(=O)OCC(=O)NCCc1ccc(S(N)(=O)=O)cc1	inactive
C[C@H](CO)N1C[C@H](C)[C@@H](CN(C)Cc2ccc3c(c2)OCO3)OCCCC[C@H](C)Oc2ccc(N(C)C)cc2C1=O	inactive
CSc1ccccc1NC(=O)c1cc2c(=O)n3ccccc3nc2s1	inactive
CCN(CC)CCCNc1nc(C)cc(COC)c1C#N	inactive
CCCCN(C(=O)c1ccc2c(c1)NC(=O)CS2)c1ccccc1	inactive
O=C(OCc1ccccc1)N1CCCC2CC1c1ccccc12 (stereo not given)	inactive
COc1cccc(OC)c1C(=O)N1CCN(Cc2c[nH]c3ccccc23)CC1	inactive
O=C(c1ccc(CNc2c(N3CCCC3)c(=O)c2=O)cc1)N1CCN(C2CCCCC2)CC1	inactive
CCOc1ccccc1-c1nnc(CS(=O)(=O)c2ccccc2)o1	inactive
CCOC(=O)c1ccc(NC(=O)c2nc[nH]c2C(=O)NC2CCN(C(=O)OC(C)(C)C)CC2)cc1	inactive
Cc1cccc(N(C)c2cc(C)nc3nc(C)nn23)c1	inactive

Structure (SMILES)	outcome
COCc1cccc(-c2csc(C(N)c3ccc(F)c(F)c3)n2)c1 (stereo not given)	inactive
COc1ccc(S(=O)(=O)N2CCCCN3[C@H](CO)[C@H](c4ccc(C5=CCCC5)cc4)[C@@H]3C2)cc1	inactive
COC(=O)c1ccc(NC(=O)C2CC3CCC2C3)cc1 (stereo not given)	inactive
COc1ccc(C2(C)CC(C)(C)Nc3ccccc32)cc1 (stereo not given)	inactive
CC(C)(O)C#Cc1ccc([C@@H]2[C@@H](CO)N3CCCCN(C(=O)c4ccc(F)cc4)C[C@@H]23)cc1	inactive
O[C@@H]1CN(Cc2cccs2)[C@@H](c2ccccc2)C[C@H]1n1cc(-c2ccc(F)cc2)nn1	inactive
COC(=O)c1c(NC(=O)CC2Sc3ccc(C(F)(F)F)cc3NC2=O)sc(C)c1C (stereo not given)	inactive
COC(=O)c1ccc2nc(-c3ccc(F)cc3)c(Cc3ccccc3OC)n2c1	inactive
CC(C)C(NS(=O)(=O)c1ccc2c(c1)C(C)(C)C(=O)N2C)C(=O)NCc1ccccc1Cl (stereo not given)	inactive
COc1ccc2c3c(n(C)c2c1)[C@H](CO)N(C(=O)Nc1ccccc1F)CC31CN(C)C1	inactive
C[C@H]1CN([C@@H](C)CO)C(=O)c2cc(NC(=O)CCCN(C)C)ccc2O[C@@H]1CN(C)S(=O)(=O)c1ccc(Cl)cc1	inactive
Cc1ccccc1OCCCCN1CCCCC1	inactive
Cc1ccc(SC[C@H](Cc2ccccc2)N2CC[C@@H](C)CCC2=O)cc1	inactive
CC(C)c1ccc(NC(=O)Nc2nc(C(N)c3ccccc3Cl)cs2)cc1 (stereo not given)	inactive
Cc1ccc(N(C)C(=O)N2CCN(S(=O)(=O)c3ccc(C)cc3)CC2)cc1	inactive
CCOC(=O)c1[nH]c2ccccc2c1NC(=O)c1ccc2c(c1)OCO2	inactive
Cc1cccc(N(C(=O)Cn2nnc3ccccc32)C(C(=O)NC(C)(C)C)c2ccsc2)c1 (stereo not given)	inactive
O=C(CNC(=O)N1CC(=O)Nc2ccccc21)NCc1ccc(F)cc1	inactive
Cc1noc(C)c1S(=O)(=O)N(C)C[C@H]1OCCCC[C@@H](C)Oc2ccc(NC(=O)Nc3ccc4c(c3)OCO4)cc2C(=O)N([C@@H](C)CO)C[C@H]1C	inactive
CCOC(=O)c1[nH]c(C)c(C(=O)OCC(=O)N2CC(=O)Nc3ccccc32)c1C	inactive

Structure (SMILES)	outcome
CC1CCCCN1CCCNC(=O)c1ccc2nc(N3CCCCC3)sc2c1 (stereo not given)	inactive
CCOC(=O)c1sc(NC(=O)c2ccncc2)c(C#N)c1C	inactive
CC(C)C(=O)Nc1nnc(S(=O)(=O)N2CCc3ccccc32)s1	inactive
Fc1ccc(CCN2CCN=C2Nc2ccccc2)cc1	inactive
CCC(C)[C@H]1COCCS(=O)(=O)N1Cc1ccc(Br)cc1 (stereo not given in full)	inactive
O=C(N[C@@H]1C=C[C@H](CC(=O)N2CCc3ccccc3C2)O[C@@H]1CO)C1CCC1	inactive
COc1cc2cc(CCCOC(=O)CCC(=O)O)oc(=O)c2cc1OC	inactive
CC1Cc2ccccc2N1S(=O)(=O)c1cnc(Cl)c(Br)c1 (stereo not given)	inactive
O=C(O)c1cccc(-c2csc(C(O)c3ccc(F)c(F)c3)n2)c1 (stereo not given)	inactive
O=C(O)c1ccccc1C(=O)NCc1c(Cl)cccc1Sc1ccc(Cl)cc1	inactive
COc1ccc(CCN2CC(C(=O)NCCc3cn[nH]c3)CCC2=O)cc1 (stereo not given)	inactive
CNC(=O)C[C@H]1CC[C@@H]2[C@H](COc3ccc(NC(=O)c4ccc(F)c(F)c4)cc3C(=O)N2C)O1	inactive
COc1cc2c(cc1OC)CN(C(=O)CCOc1ccccc1C)CC2	inactive
N#Cc1cccnc1N1CCN(C(=O)c2ccccc2)CC1	inactive
O=C(NCC[C@H]1CC[C@H](NS(=O)(=O)c2ccc(Oc3ccccc3)cc2)[C@@H](CO)O1)C1CC1	inactive
CCCCCc1c(-c2ccccc2OC)ncn1CCc1ccccc1OC	inactive
O=C(Nc1cccc(S(=O)(=O)N2CCCCCC2)c1)c1ccc2ccccc2n1	inactive
Cc1ccc(C(=O)O/N=C(\N)c2ccccn2)cc1	inactive
CCc1nc2ccc(C(=O)N(CC)CCN(C)C)cn2c1N(C)C(=O)c1cccc(OC)c1	inactive
C[C@@H]1CN([C@@H](C)CO)C(=O)c2cc(NS(=O)(=O)c3ccc(Cl)cc3)ccc2O[C@@H](C)CCCCO[C@H]1CN(C)CC1CC1	inactive
